NIH3T3 tox: cytotoxic compounds in NIH 3T3 cells. 94,000 tested, 4.3% active. NIH 3T3 viability, CellTiter-Glo ATP luminescence, 48-72 h. Potency, µM (top dose mostly 96.7 µM), actives largely listed as inhibitors. AID 1345082; active = well fitted curve in the direction sought with a large enough effect; inconclusive = small, poorly fitted or top-dose-only effect, or another doubt; inactive = no such curve, though single readings can be large; an effect the other way counts as inactive or inconclusive; note: nearly all actives have a fitted effect of over 55% in size
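Luminescent ATP readout (CellTiter-Glo, 10 min RT) after 48 or 72 hr compound exposure of NIH 3T3 cells seeded at 400 cells/well in 1536-well format; quantitative HTS.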
HEK cytotox: kills HEK 293 cells | AID 1345083 | 94,000 tested, 6.6% active | HEK 293 viability, ATP luminescence (CellTiter-Glo), 48-72 h | Potency, µM (series often up to 115 µM), hits mostly inhibitors; active = well fitted curve in the direction sought with a large enough effect; inconclusive = small, poorly fitted or top-dose-only effect, or another doubt; inactive = no such curve, though single readings can be large; an effect the other way counts as inactive or inconclusive; note: nearly all actives have a fitted effect of over 60% in size
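Pintool-delivered compounds were incubated with HEK 293 cells (250 cells/well) at 37 degree Celsius for 48 or 72 hr. ATP-dependent luminescence (CellTiter-Glo) then reported remaining viable cells.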
FLuc inh: Photinus pyralis luciferase inhibition | P08659 | 76,000 tested, 2.5% active | Potency, µM (top dose mostly 115 µM), usual class: inhibitors | purified P. pyralis luciferase, luminescence, biochemical; active = well fitted curve in the direction sought with a large enough effect; inconclusive = small, poorly fitted or top-dose-only effect, or another doubt; inactive = no such curve, though single readings can be large; an effect the other way counts as inactive or inconclusive; note: nearly all actives have a fitted effect of over 65% in size
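Purified P. pyralis luciferase (10nM final) in 50mM Tris acetate pH 7.5, 10mM Mg acetate, 0.01% Tween-20, 0.05% BSA with 10uM D-luciferin and 10uM ATP. Compounds titrated qHTS. Luminescence imaged on CCD.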
NPR1 antag: human Npr1 receptor antagonism; HEK293 hNpr1 GloSensor cGMP, ANP-stimulated luminescence; 76,000 tested, 1.6% active; Potency, µM (highest dose often 46.3 µM), hits mostly inhibitors; P16066; AID 1347048; note: nearly all actives have a fitted effect of over 60% in size
Target sequence (P16066 whole entry, looked up): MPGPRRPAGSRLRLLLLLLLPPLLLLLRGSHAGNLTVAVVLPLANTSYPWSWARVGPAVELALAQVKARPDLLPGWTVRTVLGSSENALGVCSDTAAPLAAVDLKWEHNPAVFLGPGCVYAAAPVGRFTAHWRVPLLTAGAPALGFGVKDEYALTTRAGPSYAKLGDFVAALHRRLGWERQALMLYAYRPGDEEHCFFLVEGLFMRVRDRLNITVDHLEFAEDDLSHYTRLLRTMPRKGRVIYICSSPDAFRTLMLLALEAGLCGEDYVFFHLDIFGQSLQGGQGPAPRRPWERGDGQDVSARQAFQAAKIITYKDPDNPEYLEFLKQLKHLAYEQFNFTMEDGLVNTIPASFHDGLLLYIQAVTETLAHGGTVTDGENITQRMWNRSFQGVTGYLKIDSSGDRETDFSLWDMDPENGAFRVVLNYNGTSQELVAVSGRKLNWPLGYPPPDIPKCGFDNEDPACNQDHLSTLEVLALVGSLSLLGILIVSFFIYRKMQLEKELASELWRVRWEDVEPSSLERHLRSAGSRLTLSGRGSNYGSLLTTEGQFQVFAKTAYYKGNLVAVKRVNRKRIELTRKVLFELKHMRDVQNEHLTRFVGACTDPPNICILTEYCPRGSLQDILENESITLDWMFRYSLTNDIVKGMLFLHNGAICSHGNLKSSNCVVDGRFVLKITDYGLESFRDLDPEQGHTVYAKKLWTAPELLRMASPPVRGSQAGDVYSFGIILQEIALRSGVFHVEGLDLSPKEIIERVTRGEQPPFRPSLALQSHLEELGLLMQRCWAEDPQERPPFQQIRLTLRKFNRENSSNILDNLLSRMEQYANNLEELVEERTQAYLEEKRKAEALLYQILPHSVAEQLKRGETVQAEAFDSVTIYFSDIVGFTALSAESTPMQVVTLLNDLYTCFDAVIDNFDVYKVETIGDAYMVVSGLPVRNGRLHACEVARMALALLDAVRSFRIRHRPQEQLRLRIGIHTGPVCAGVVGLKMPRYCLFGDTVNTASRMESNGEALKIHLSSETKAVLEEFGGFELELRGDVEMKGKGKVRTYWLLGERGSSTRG
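Compound pre-incubated 30 min at room temperature on GloSensor-loaded HEK293 cells stably carrying hNpr1 and the pGS-40F cGMP biosensor. Stimulation uses hNppA at 0.1 nM final; luminescence is taken at baseline and 20 min post-agonist.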
Npr1 antag conf: hNpr1 antagonism, confirmation assay; HEK293 hNpr1 cGMP GloSensor luminescence, ANP-stimulated; 1,400 tested, 76% active; shares compounds with NPR1 antag; AID 1347044; Potency, µM (titrated, usually from 57.6 µM), most hits filed as inhibitors; note: nearly all actives have a fitted effect of over 70% in size
Npr2 selectivity: hNpr2 antagonism, selectivity versus Npr1 | shares compounds with NPR1 antag | HEK293 hNpr2 GloSensor cGMP luminescence, CNP-stimulated | Potency, µM (series often up to 57.6 µM), most hits filed as inhibitors | 1,400 tested, 67% active | AID 1347046; note: nearly all actives have a fitted effect of over 70% in size
FLuc counter: counter-screen for Npr1 antagonists: firefly luciferase inhibitors; shares compounds with NPR1 antag; purified FLuc enzyme, luminescence, Km substrate; Potency, µM (doses to about 57.6 µM), hits mostly inhibitors; 1,400 tested, 0.7% active; AID 1347047; active = well fitted curve in the direction sought with a large enough effect; inconclusive = small, poorly fitted or top-dose-only effect, or another doubt; inactive = no such curve, though single readings can be large; an effect the other way counts as inactive or inconclusive
GloSensor cGMP: control cell line activity, Npr1 antagonist counter-screen | 1,400 tested, 69% active | shares compounds with NPR1 antag | AID 1347051 | Potency, µM (highest dose often 57.6 µM), usual class: inhibitors | HEK293 GloSensor cGMP, SNP-stimulated, luminescence; note: nearly all actives have a fitted effect of over 70% in size
Hits are given with their value; n = inactive; u = inconclusive; x = not tested or not shown. Sampled rows, rich in hits. Any-hit rate of the full collection: about 11%. Unless noted, calls come from the whole dose curve.

SMILES	NIH3T3 tox	HEK cytotox	FLuc inh	NPR1 antag	Npr1 antag conf	Npr2 selectivity	FLuc counter	GloSensor cGMP
O=C(NCCCN1CCOCC1)C1Cn2cccc2C(=O)N1Cc1ccccc1 (stereo not drawn)	n	n	x	x	x	x	x	x
CCCN1C(=O)Cc2cc(C(=O)NC(C)c3ccc(OCC)cc3)ccc21 (stereo not drawn)	u	u	n	u	u	u	n	u
COCC1CN(C2CCC2)CC12CCN(C(=O)c1ccc(F)cc1)CC2 (stereo not drawn)	n	u	n	n	x	x	x	x
Cc1ccc(-c2cccc(CN3CCCC(NC(=O)Cc4cccc(Cl)c4)C3)c2)cc1Cl (stereo not drawn)	n	n	x	x	x	x	x	x
COCCN1C(=O)CCC2(CNC(=O)COc3ccc(F)cc3)CCCC=C12 (stereo not drawn)	n	n	n	n	x	x	x	x
CNC(=O)c1cnc2c(c1)N(Cc1ccccc1)CCC2	u	n	n	n	x	x	x	x
O=C(NC1CCN(c2ccc3nnc(C4CC4)n3n2)CC1)c1ccccc1	n	n	x	x	x	x	x	x
c1ccc(CNC[C@H]2COCc3nc4ccccc4n32)cc1	u	u	n	22µM	35µM	31µM	n	28µM
COc1ccc(-c2noc(CC3CCN(C(=O)C4CC4)CC3)n2)cc1	u	u	n	u	x	x	x	x
COc1ccc(CC(=O)N2CCC(Cc3nc(-c4ccccc4)no3)CC2)cc1	11.2µM	14.1µM	n	7.08µM	9.68µM	12.2µM	n	10.9µM
Cc1noc(C)c1C(=O)N1CCC(N2C(=O)c3c(c(C)nn3-c3ccccc3)C2C(C)C)C1 (stereo not drawn)	n	n	x	x	x	x	x	x
Cc1ccccc1C(=O)N1CCC(C(=O)N2CCC(N3Cc4cccn4C3=O)CC2)CC1	n	u	x	x	x	x	x	x
O=C(c1ccc(F)cc1)N1CCCN(c2ccnc3ccnn23)CC1	u	n	x	x	x	x	x	x
O=C1NCc2ccccc2CC12CCN(CC1CCCCC1)CC2	n	n	x	x	x	x	x	x
C[C@@H]1C(=O)O[C@H]2[C@H]1CC[C@@]1(C)Cc3sc(NC(=O)c4ccc(N(C)C)cc4)nc3[C@@H](C)[C@H]21	32µM	u	n	8.9µM	14µM	u	n	11µM
COc1ccc(CC(=O)N2CC(=O)N(CCCc3ccccc3)CC(O)C2)cc1 (stereo not drawn)	n	u	x	x	x	x	x	x
Cc1nn2c(c1-c1ccccc1OCc1ccccc1)N(C(=O)COc1ccccc1C(N)=O)CCC2	6.3µM	u	n	7.1µM	17µM	11µM	n	n
COc1cccc([S+](=O)([O-])N2CCC3(CC2)C(=O)Nc2ccccc23)c1	u	u	n	13µM	20µM	20µM	n	16µM
CN(C)C(=O)C1CN(C(=O)Nc2cccc(Cl)c2F)CC12CCOCC2 (stereo not drawn)	n	n	n	n	x	x	x	x
Cc1cccc2c1nc1n2[C@@H](CNS(=O)(=O)Cc2ccccc2)COC1	u	u	n	35µM	28µM	28µM	n	28µM
CCOC(=O)CN1Cc2ccccc2N(CC(O)COc2ccc(OC)cc2)CCC1=O (stereo not drawn)	n	u	x	x	x	x	x	x
C=CCNC(=O)c1coc(COc2ccc3ccc(OC)cc3c2)n1	u	45µM	n	10µM	24µM	22µM	n	22µM
COC(=O)C1=C(C)N=C2SC=C(CC(=O)N3CCCCC3)N2C1c1ccc(Cl)cc1 (stereo not drawn)	n	u	n	u	u	u	n	n
CCOc1ccc2c(n1)CCN(C(=O)c1ccc(OC)nc1OC)C2	n	n	n	n	x	x	x	x
CC(C)C(=O)N1CCC(COc2ccc3c(cnn3CC[S+](C)(=O)[O-])c2)CC1	u	u	u	n	x	x	x	x
SMILES	NIH3T3 tox	HEK cytotox	FLuc inh	NPR1 antag	Npr1 antag conf	Npr2 selectivity	FLuc counter	GloSensor cGMP
Cn1cc(CNC(=O)C2CCN(c3nc(-c4ccccc4)nc4c3CCC4)CC2)cn1	n	n	n	n	x	x	x	x
Cc1ccccc1C(=O)N1CCC2(CC1)N=C(c1ccc(Br)cc1)NO2	u	u	n	14µM	27µM	24µM	n	24µM
Cc1ccc(N2CCN(C(=O)C3CCCN(c4cnn(Cc5ccccc5)c(=O)c4)C3)CC2)cc1 (stereo not drawn)	u	25µM	n	10µM	17µM	19µM	n	15µM
CCOC(=O)[C@@H]1[C@@H](OC(N)=O)C(=O)N(C(C)C)C12CCN(C(=O)Cc1ccc(OC)cc1)CC2	u	n	x	x	x	x	x	x
CCOC(=O)C1CCCN(C(=O)C2COC3(CCCCC3)N2C(=O)c2cccc(Cl)c2)C1 (stereo not drawn)	n	n	n	n	x	x	x	x
CC(C)NC(=O)N1CC2ON=C(C(=O)N(C)C)C2C1 (stereo not drawn)	n	n	x	x	x	x	x	x
CC1(CCCCc2ccccc2)COc2ccc(C(=O)NC3CC3)cc2N1 (stereo not drawn)	u	u	n	20µM	35.3µM	28µM	n	17.7µM
Cc1cc(-c2cnc(Nc3ccc(F)cc3)c3c2CCO3)ccn1	u	u	n	n	x	x	x	x
O=C(NCCc1cccc(Oc2ccccc2)c1)[C@H]1CCC[C@H](O)C1	n	u	n	14µM	24µM	22µM	n	22µM
Cc1ccc2c(c1)nc1n2[C@@H](CNCc2ccccc2)COC1	112µM	u	n	u	35µM	u	n	u
COc1ccc(-c2nc3c(c(-c4ccccc4)n2)CN(C(=O)c2ccccc2F)CC3)cc1	n	u	n	n	x	x	x	x
c1ccc(-c2cn3c(n2)CO[C@@H](CNC2CCOCC2)C3)cc1	n	n	n	n	x	x	x	x
O=C(NCC1CC1)c1nc2c(o1)CCN(Cc1cccc(F)c1)CC2	u	u	n	u	x	x	x	x
O=c1[nH]c(C2CCCN(Cc3ccc(-c4cccs4)cc3)C2)nc2ccc(F)cc12 (stereo not drawn)	u	40µM	n	16µM	24µM	27µM	n	31µM
CC(C)CNc1ccc2c(n1)C(C)(C(=O)N1CCOCC1)CN(Cc1ccccc1)C2 (stereo not drawn)	u	u	n	n	x	x	x	x
O=C(Nc1ccc(Cl)cc1)c1nc2c(o1)CCN(Cc1ccc3c(c1)CCO3)CC2	u	u	n	5µM	6.3µM	11µM	n	8.9µM
CN1CCN(c2ccc(-c3cn(C)c(=O)n4cc(COc5ccnn5C)nc34)cn2)CC1	u	u	n	n	x	x	x	x
